According to PubChem BioAssay (NCATS):
Results filed as inconclusive are left out. Calls of active or inactive are those of the source. Unless noted, calls follow the shape of the full dose curve.

How the values were obtained:
[1] = target: Alpha-galactosidase (Coffea arabica) (UniProt Q42656); experiment: Counterscreen for Glucocerebrosidase Inhibitors: qHTS Assay for Coffee Bean alpha-Galactosidase at pH 4.5 (AID 957; active = well fitted curve in the direction sought with a large enough effect; an effect the other way counts as inactive or inconclusive;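 also: series mostly up to about 77 µM; plate controls were enzyme alone for no effect and no enzyme for full effect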)
Alpha-galactosidase (Coffea arabica), sequence (Q42656 whole entry, looked up): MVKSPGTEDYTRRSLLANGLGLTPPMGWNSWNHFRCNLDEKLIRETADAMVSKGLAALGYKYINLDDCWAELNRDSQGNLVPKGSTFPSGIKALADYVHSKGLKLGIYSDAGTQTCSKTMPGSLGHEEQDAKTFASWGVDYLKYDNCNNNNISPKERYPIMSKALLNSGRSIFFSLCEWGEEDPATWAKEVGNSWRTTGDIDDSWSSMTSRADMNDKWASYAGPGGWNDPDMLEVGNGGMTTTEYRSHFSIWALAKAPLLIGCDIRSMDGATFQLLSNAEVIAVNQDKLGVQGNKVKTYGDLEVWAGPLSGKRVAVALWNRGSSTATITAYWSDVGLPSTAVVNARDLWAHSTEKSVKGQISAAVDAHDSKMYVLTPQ
Procedure, shortened: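 Quantitative HTS of compounds (0.7 nM to 77 uM) against coffee bean alpha-galactosidase at pH 4.5, measuring 4-methylumbelliferone fluorescence released from 80 uM substrate.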

[2] = target: Alpha-galactosidase (Coffea arabica) (UniProt Q42656); experiment: Counterscreen for Glucocerebrosidase Inhibitors: qHTS Assay for Coffee Bean alpha-Galactosidase at pH 5.9 (AID 998; active = well fitted curve in the direction sought with a large enough effect; an effect the other way counts as inactive or inconclusive;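 also: plate controls were uninhibited enzyme for no effect and no-enzyme basal signal for full effect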)
Procedure, shortened: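 Enzyme 2 nM + cpd (0.7 nM–77 uM titration) + 4-MU-alpha-Gal 80 uM, pH 5.9 citrate/Tween-20, RT 20 min, NaOH/glycine stop pH 10, fluor 365/440. Normalized to no-enzyme and full-activity controls; Hill-fit AC50.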

[3] = Inducers of the Endoplasmic Reticulum Stress Response (ERSR) in human glioma: Validation (AID 504836; active = well fitted curve in the direction sought with a large enough effect; an effect the other way counts as inactive or inconclusive; also: 0% is about no effect)
Procedure, shortened: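 Stably transfected U87-MG glioma cells carrying a GRP78-based luciferase sensor; 16 h compound incubation. Luminescence end-point read 10 min after Bright-Glo addition at room temperature.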

[4] = qHTS for Inhibitors of the Functional Ribonucleoprotein Complex (vRNP) of Lassa (LASV) Arenavirus: LASV Primary Screen - GLuc reporter signal (AID 1347082; calls by dose curve; tested in HEK293 reporter line; also: series mostly up to about 57 µM; % is scaled to controls: 0 for no effect and ±100 for the full control effect; nearly all actives have a fitted effect of over 60% in size)
[5] = qHTS for Inhibitors of the Functional Ribonucleoprotein Complex (vRNP) of Lassa (LASV) Arenavirus: Viability assay - alamar blue signal for LASV Primary Screen (AID 1347083; calls by dose curve; tested in HEK293 reporter line; also: series mostly up to about 57 µM; % is scaled to controls: 0 for no effect and ±100 for the full control effect; nearly all actives have a fitted effect of over 80% in size)
[6] = qHTS for Inhibitors of the Functional Ribonucleoprotein Complex (vRNP) of Lymphocytic Choriomeningitis Arenaviruses (LCMV): Viability assay - alamar blue signal for LCMV Primary Screen (AID 1347085; calls by dose curve; tested in HEK293 reporter line; also: series mostly up to about 57 µM; % is scaled to controls: 0 for no effect and ±100 for the full control effect; nearly all actives have a fitted effect of over 80% in size)
[7] = target: Nucleoprotein (Lymphocytic choriomeningitis virus (strain Armstrong)) (UniProt P09992); experiment: qHTS for Inhibitors of the Functional Ribonucleoprotein Complex (vRNP) of Lymphocytic Choriomeningitis Arenaviruses (LCMV): LCMV Primary Screen - GLuc reporter signal (AID 1347086); also: series mostly up to about 57 µM; % is scaled to controls: 0 for no effect and ±100 for the full control effect; nearly all actives have a fitted effect of over 70% in size
Nucleoprotein (Lymphocytic choriomeningitis virus (strain Armstrong)), sequence (P09992 whole entry, looked up): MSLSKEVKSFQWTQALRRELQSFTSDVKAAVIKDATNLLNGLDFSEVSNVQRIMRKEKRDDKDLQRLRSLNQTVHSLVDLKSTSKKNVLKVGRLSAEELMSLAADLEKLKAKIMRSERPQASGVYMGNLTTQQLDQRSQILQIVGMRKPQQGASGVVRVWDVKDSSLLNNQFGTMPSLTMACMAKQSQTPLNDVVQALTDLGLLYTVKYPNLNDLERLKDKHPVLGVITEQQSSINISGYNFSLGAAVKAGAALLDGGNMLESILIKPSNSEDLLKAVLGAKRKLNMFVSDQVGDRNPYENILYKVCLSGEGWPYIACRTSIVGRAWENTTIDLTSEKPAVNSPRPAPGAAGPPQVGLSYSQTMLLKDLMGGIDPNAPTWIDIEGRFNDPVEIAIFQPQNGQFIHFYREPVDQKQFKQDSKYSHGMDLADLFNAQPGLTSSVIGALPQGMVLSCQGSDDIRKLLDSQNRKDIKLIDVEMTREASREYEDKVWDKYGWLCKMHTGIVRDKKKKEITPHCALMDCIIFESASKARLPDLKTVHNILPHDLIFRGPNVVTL

[8] = target: Androgen receptor (Homo sapiens) (UniProt P10275); experiment: qHTS assay for small molecule agonists of androgen receptor signaling (AID 588515; active = well fitted curve in the direction sought with a large enough effect in the signal ratio, with a control signal flat; the % refers to the signal ratio; also: % is scaled to controls: 0 for no effect and ±100 for the full control effect); conditions: AR-UAS-bla HEK293, beta-lactamase ratio, agonist 16 h; stronger effect = higher value
Androgen receptor (Homo sapiens), sequence (P10275 whole entry, looked up): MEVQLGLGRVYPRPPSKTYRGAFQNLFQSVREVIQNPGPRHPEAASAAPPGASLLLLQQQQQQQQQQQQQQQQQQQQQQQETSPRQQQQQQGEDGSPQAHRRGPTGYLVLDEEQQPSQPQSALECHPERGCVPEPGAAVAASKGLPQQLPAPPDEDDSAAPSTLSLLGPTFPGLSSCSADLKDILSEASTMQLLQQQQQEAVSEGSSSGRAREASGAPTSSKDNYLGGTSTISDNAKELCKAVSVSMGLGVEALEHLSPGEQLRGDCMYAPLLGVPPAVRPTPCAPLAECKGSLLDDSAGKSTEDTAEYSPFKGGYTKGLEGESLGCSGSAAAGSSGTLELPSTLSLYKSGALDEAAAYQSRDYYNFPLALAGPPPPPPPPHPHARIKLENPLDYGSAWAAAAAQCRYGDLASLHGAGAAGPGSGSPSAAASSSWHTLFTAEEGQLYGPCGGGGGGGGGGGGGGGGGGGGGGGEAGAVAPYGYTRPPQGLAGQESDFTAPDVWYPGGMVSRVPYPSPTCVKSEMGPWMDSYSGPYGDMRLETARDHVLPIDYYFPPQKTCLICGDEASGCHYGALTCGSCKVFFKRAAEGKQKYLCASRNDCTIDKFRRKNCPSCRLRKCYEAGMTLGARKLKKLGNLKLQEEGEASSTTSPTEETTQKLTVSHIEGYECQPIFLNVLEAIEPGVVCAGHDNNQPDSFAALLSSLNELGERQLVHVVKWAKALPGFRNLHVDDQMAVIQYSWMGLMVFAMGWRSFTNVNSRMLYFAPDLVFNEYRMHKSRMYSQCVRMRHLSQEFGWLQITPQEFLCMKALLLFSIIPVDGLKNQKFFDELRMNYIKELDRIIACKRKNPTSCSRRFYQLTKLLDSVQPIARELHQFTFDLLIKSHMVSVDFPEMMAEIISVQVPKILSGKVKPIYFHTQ
Procedure, shortened: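 Stimulation of an AR-responsive β-lactamase reporter in GripTite HEK293 cells was measured after 16 h compound exposure at 37 °C, via CCF4 fluorescence after 2 h RT. EC50 from Hill fits, normalized to R1881 at 30 nM.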

[9] = target: Androgen receptor (Homo sapiens) (UniProt P10275); experiment: qHTS assay for small molecule antagonists of androgen receptor signaling (AID 588516; active = well fitted curve in the direction sought with a large enough effect in the signal ratio, with a control signal flat, not every such curve was filed as active; the % refers to the signal ratio; also: % is scaled to controls: 0 for no effect and ±100 for the full control effect)
Procedure, shortened: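 AR-UAS-bla GripTite HEK 293 cells (2000/well) treated with compound titrations plus 10 nM R1881 for 16 h at 37C. Beta-lactamase read by CCF4 FRET (460/530 nm); IC50 from Hill fits, normalized to R1881 and DMSO control wells.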

[10] = target: Bile acid receptor (Homo sapiens) (UniProt Q96RI1); experiment: qHTS assay for small molecule antagonists of farnesoid X receptor signaling (AID 588526); also: % is scaled to controls: 0 for no effect and ±100 for the full control effect
Bile acid receptor (Homo sapiens), sequence (Q96RI1 whole entry, looked up): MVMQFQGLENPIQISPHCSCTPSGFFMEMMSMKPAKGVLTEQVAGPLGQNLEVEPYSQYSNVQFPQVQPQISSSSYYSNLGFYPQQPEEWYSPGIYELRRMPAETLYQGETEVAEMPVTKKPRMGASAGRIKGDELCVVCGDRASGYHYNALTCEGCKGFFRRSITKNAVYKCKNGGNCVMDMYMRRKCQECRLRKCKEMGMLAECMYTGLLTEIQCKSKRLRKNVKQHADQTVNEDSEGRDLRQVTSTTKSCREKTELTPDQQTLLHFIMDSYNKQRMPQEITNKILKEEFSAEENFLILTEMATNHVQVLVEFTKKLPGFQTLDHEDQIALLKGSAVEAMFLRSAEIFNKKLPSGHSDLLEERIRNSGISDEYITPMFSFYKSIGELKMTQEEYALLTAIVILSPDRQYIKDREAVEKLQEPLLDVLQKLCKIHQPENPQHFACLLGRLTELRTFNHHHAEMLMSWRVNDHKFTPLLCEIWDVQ
Procedure, shortened: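 Antagonist mode: titrated compounds tested against chenodeoxycholic acid stimulation (normalized to 50 uM CDCA and DMSO) in GeneBLAzer HEK293T cells for 16 h. Beta-lactamase read by CCF4 fluorescence; IC50 from Hill fits.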

[11] = target: Peroxisome proliferator-activated receptor delta (Homo sapiens) (UniProt Q03181); experiment: qHTS assay for small molecule agonists of peroxisome proliferator-activated receptor delta signaling (AID 588534);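 also: 0% = DMSO basal wells and 100% = positive control agonist at 10 µM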
Peroxisome proliferator-activated receptor delta (Homo sapiens), sequence (Q03181 whole entry, looked up): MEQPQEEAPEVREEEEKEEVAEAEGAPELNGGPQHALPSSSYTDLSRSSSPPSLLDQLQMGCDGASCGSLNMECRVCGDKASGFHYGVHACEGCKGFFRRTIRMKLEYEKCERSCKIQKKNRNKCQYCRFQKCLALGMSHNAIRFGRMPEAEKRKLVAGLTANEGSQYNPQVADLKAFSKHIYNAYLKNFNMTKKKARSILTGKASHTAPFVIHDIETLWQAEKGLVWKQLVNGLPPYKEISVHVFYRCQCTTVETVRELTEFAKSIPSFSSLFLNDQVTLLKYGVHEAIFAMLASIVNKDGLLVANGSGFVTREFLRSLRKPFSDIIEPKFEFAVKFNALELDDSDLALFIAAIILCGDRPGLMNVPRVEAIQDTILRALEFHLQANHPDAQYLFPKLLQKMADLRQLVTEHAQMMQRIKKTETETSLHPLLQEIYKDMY
Procedure, shortened: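 EC50 and efficacy values derive from Hill fits of a concentration series in a beta-lactamase reporter cell assay. Exposure is 18 hrs at 37 C, with CCF4 fluorescence as the readout.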

[12] = qHTS assay for small molecule antagonists of peroxisome proliferator-activated receptor delta signaling (AID 588535; active = well fitted inhibition curve with a large enough effect in the signal ratio, with a control signal flat, not every such curve was filed as active; the % refers to the signal ratio;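 as to max response: cells co-treated with a PPAR-delta agonist as stimulator during compound exposure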); conditions: HEK293T PPARd-UAS-bla, beta-lactamase FRET ratio, 18 h; 460 nm channel
Procedure, shortened: (§1)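 Beta-lactamase reporter read-out (405 nm excitation, 460/530 nm emission) after CCF4 loading for 2 hrs at RT. HEK293T PPAR-delta-UAS-bla cells, 2% charcoal/dextran FBS, compounds for 18 hrs at 37 C. Hill fit gave IC50 and efficacy.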

[13] = target: Peroxisome proliferator-activated receptor delta (Homo sapiens) (UniProt Q03181); experiment: as above
Procedure, shortened: as §1

[14] = target: Peroxisome proliferator-activated receptor gamma (Homo sapiens) (UniProt P37231); experiment: qHTS assay for small molecule agonists of peroxisome proliferator-activated receptor gamma signaling (AID 588536; active = well fitted curve in the direction sought with a large enough effect in the signal ratio, with a control signal flat, not every such curve was filed as active; the % refers to the signal ratio;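 also: 0% = DMSO basal wells and 100% = rosiglitazone at 2 µM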)
Procedure, shortened: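 This is an agonist-mode beta-lactamase reporter assay in HEK293 PPAR-gamma-UAS-bla cells with 1% charcoal/dextran FBS. Compound titrations ran 16 h at 37 C before CCF4 detection. EC50 and efficacy are Hill fits scaled to 2 uM rosiglitazone (100%) and DMSO basal.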

[15] = target: Vitamin D3 receptor (Homo sapiens) (UniProt P11473); experiment: qHTS assay for small molecule antagonists of vitamin D receptor signaling (AID 588541);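 also: receptor activated by calcitriol during compound treatment; series mostly up to about 77 µM; % is scaled to controls: 0 for no effect and ±100 for the full control effect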
Vitamin D3 receptor (Homo sapiens), sequence (P11473 whole entry, looked up): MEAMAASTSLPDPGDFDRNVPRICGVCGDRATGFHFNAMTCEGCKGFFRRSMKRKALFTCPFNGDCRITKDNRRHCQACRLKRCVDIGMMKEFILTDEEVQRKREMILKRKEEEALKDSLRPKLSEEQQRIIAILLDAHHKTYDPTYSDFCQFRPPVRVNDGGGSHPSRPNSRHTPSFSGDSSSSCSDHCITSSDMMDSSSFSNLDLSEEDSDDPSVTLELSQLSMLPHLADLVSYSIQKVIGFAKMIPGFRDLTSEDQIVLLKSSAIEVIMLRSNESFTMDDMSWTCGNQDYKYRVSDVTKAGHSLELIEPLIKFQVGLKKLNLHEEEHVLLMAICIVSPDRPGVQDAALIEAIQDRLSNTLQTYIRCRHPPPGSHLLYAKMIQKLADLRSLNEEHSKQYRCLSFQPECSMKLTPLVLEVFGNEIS
Procedure, shortened: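 VDR-UAS-bla HEK293T cells in 2% charcoal-stripped FBS were stimulated with 1-alpha,25-dihydroxyvitamin D3 (3 nM final) plus compound for 16 h at 37 C. The beta-lactamase CCF4 readout was normalized to 50 nM agonist and DMSO, and Hill fits gave IC50.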

[16] = target: Vitamin D3 receptor (Homo sapiens) (UniProt P11473); experiment: qHTS assay for small molecule agonists of vitamin D receptor signaling (AID 588543);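 also: 0% = DMSO basal and 100% = reference agonist control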
Procedure, shortened: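 VDR-UAS-bla HEK293T cells, 2000/well, 2% charcoal-stripped FBS; compound titration 16 h at 37 C; CCF4 beta-lactamase ratio read. Normalized to 50 nM 1-alpha,25-dihydroxyvitamin D3 (100%) and DMSO; Hill fit gives EC50, efficacy.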

[17] = qHTS assay for small molecule agonists of retinoid X receptor alpha signaling (AID 588544); conditions: HEK293T RXRa-UAS-bla, beta-lactamase reporter, 18 h; 530 nm emission;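 as to activation: 0% = DMSO basal wells and 100% = reference agonist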
[18] = target: Retinoic acid receptor RXR-alpha (Homo sapiens) (UniProt P19793); experiment: as above
Retinoic acid receptor RXR-alpha (Homo sapiens), sequence (P19793 whole entry, looked up): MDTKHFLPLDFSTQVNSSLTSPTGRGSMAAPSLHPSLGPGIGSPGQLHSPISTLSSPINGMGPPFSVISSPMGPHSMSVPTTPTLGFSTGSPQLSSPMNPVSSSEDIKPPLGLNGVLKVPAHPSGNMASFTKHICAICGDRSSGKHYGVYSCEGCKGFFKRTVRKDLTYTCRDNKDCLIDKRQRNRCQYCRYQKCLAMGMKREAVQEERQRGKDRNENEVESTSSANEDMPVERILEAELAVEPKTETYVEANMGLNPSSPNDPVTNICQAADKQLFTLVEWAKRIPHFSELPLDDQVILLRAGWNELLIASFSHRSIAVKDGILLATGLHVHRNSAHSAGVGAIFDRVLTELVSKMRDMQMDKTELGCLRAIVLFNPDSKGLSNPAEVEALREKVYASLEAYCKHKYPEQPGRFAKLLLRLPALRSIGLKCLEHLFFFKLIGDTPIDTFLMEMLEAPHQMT

[19] = target: Thyroid hormone receptor beta (Homo sapiens) (UniProt P10828); experiment: qHTS assay for small molecule agonists of thyroid hormone receptor beta signaling (AID 588545);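 also: 0% = DMSO only and 100% = 10 nM T3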
Thyroid hormone receptor beta (Homo sapiens), sequence (P10828 whole entry, looked up): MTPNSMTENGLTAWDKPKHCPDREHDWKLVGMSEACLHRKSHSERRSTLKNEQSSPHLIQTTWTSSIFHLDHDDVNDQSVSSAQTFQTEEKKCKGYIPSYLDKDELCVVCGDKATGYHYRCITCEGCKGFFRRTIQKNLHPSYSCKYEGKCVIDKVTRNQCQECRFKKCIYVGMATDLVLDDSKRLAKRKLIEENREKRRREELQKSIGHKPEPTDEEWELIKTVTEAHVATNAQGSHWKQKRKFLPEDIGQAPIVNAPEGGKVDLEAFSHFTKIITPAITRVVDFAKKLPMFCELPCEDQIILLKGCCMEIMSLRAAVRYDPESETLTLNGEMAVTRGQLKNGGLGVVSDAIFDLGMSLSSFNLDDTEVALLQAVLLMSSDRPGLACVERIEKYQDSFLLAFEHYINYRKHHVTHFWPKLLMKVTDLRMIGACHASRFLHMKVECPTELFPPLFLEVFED
Procedure, shortened: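 TR-UAS-bla-GripTite HEK 293 cells in medium with 2% charcoal/dextran FBS, 0.1 mM NEAA and 1 mM sodium pyruvate were treated with titrated compounds for 18 hrs at 37 C. Beta-lactamase reporter was read with CCF4 dye (ex 405, em 460/530 nm); EC50 from Hill fits.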

[20] = qHTS assay for small molecule antagonists of retinoid X receptor alpha signaling (AID 588546; active = well fitted inhibition curve with a large enough effect in the signal ratio, with a control signal flat, not every such curve was filed as active; the % refers to the signal ratio); conditions: HEK293T RXRa-UAS-bla, beta-lactamase ratio, antagonist mode; measured here: W530 green channel, cytotoxicity proxy
Procedure, shortened: (§2)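 Beta-lactamase reporter inhibition, read as CCF4 fluorescence ratio (ex 405, em 460/530 nm) after 2 h at RT. HEK293T UAS-bla cells, 2500/well, were stimulated with 9-cis-RA at 500 or 100 nM final alongside test compound for 18 h at 37 C.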

[21] = target: Retinoic acid receptor RXR-alpha (Homo sapiens) (UniProt P19793); experiment: as above; conditions: HEK293T RXRa-UAS-bla, beta-lactamase ratio, antagonist mode
Procedure, shortened: as §2

[22] = target: Thyroid hormone receptor beta (Homo sapiens) (UniProt P10828); experiment: qHTS assay for small molecule antagonists of thyroid hormone receptor beta signaling (AID 588547; active = well fitted inhibition curve with a large enough effect in the signal ratio, with a control signal flat, not every such curve was filed as active; the % refers to the signal ratio); conditions: TR-UAS-bla HEK293, beta-lactamase ratio, antagonist mode, 18 h
Procedure, shortened: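 TR-UAS-bla GripTite HEK293 cells in 2% charcoal/dextran FBS medium; compounds 0.59 nM to 92 uM with T3 at 0.4nM final, 18 h at 37 C. Beta-lactamase read by CCF4 fluorescence (460/530 nm); Hill fits gave IC50 and efficacy.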

[23] = qHTS assay for small molecule agonists of the antioxidant response element (ARE) signaling pathway (AID 651741; active = well fitted activation curve with a large enough effect in the signal ratio; the % refers to the signal ratio; also: % of control where 0% means no effect)
Procedure, shortened: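 HepG2 ARE-bla reporter cells, 2,000/well; 5 h settle at 37 C/5% CO2; compound pin transfer (23 nL, DMSO); 16 h at 37 C; LiveBLAzer B/G FRET substrate, 2 h RT; fluorescence intensity read.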

[24] = qHTS assay for environmental chemicals that activate the Aryl hydrocarbon Receptor (AhR) signaling pathway (AID 651777; active = well fitted curve in the direction sought with a large enough effect; an effect the other way counts as inactive or inconclusive; also: % of control where 0% means no effect; nearly all actives have a fitted effect of over 15% in size); conditions: 1A2-DRE human hepatoma cells, luciferase, 24 h; activation: stronger effect = higher value
Procedure, shortened: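 Luminescence (One-Glo, 30 min, room temperature) reports AhR-driven luciferase in stably transfected human hepatoma cells bearing DRE and CYP1A2 promoter. Cells (1,200/well) were treated with compound for 24 hr at 37 C in qHTS format.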

[25] = target: Peroxisome proliferator-activated receptor alpha (Homo sapiens) (UniProt Q07869); experiment: qHTS assay for small molecule agonists of the peroxisome proliferator-activated receptor alpha (PPARalpha) signaling pathway (AID 651778; active = well fitted curve in the direction sought with a large enough effect; an effect the other way counts as inactive or inconclusive; also: % of control where 0% means no effect); conditions: PathHunter PPARalpha complementation, chemiluminescence, 6 h; stronger effect = higher value
Procedure, shortened: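 Enzyme-fragment complementation assay in which ligand-bound PPARalpha translocates and forms an active enzyme that generates chemiluminescence. Cells were plated overnight, exposed to compound for 6 hr at 37 C, and then given detection reagent for 60 min at room temperature.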

[26] = qHTS assay for small molecule agonists of the antioxidant response element (ARE) signaling pathway measured by Nrf2-dependant transcriptional activity (AID 720636; active = well fitted curve in the direction sought with a large enough effect in the repeat runs; an effect the other way counts as inactive or inconclusive; also: % of control where 0% means no effect)
Procedure, shortened: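 Nrf2-dependent transcription read as ONE-Glo luciferase signal from ARE-luc HepG2 reporter cells after 16 hr compound treatment at 37 C, 5% CO2, in assay medium with 1% dialyzed FBS.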

[27] = qHTS assay for small molecule agonists of the antioxidant response element (ARE) signaling pathway measured by Nrf2-dependant transcriptional activity - cell viability counter screen (AID 720653; active = well fitted curve in the direction sought with a large enough effect in the repeat runs; an effect the other way counts as inactive or inconclusive; also: % is scaled to controls: 0 for no effect and ±100 for the full control effect); conditions: ARE-bla HepG2 viability, CellTiter-Glo ATP luminescence, 16 h; max response: stronger effect = lower value
Procedure, shortened: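 ARE-bla HepG2 cells treated with compounds for 16 h at 37C; this counter screen measures viability as intracellular ATP by CellTiter-Glo luminescence after 30 min at room temperature.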

[28] = qHTS assay for cell viability of HEK293 cells (AID 743288; active = well fitted curve in the direction sought with a large enough effect; an effect the other way counts as inactive or inconclusive; also: % is scaled to controls: 0 for no effect and ±100 for the full control effect; nearly all actives have a fitted effect of over 50% in size); conditions: ATP luminescence (CellTiter-Glo), 18 h; max response: stronger effect = lower value
Procedure, shortened: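 Steps: plate 2,000 parental HEK293 cells per well; incubate ≥5 h, 37 C; add compounds in DMSO; incubate 18 h, 37 C; add CellTiter-Glo; wait 30 min at room temperature; read luminescence.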

[29] = qHTS assay for cell viability of the p53RE-bla HCT-116 cell line (AID 743292; active = well fitted curve in the direction sought with a large enough effect; an effect the other way counts as inactive or inconclusive; also: % is scaled to controls: 0 for no effect and ±100 for the full control effect; nearly all actives have a fitted effect of over 55% in size)
Procedure, shortened: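 ATP-based luminescent viability (CellTiter-Glo, 30 min RT) after 16 h compound treatment at 37 C of p53RE-bla HCT-116 cells, seeded at 4,000 cells/well and rested 5 h before dosing.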

[30] = target: Nuclear receptor subfamily 1 group I member 2 (Rattus norvegicus) (UniProt Q9R1A7); experiment: qHTS assay for small molecule activators of the rat pregnane X receptor (rPXR) signaling pathway (AID 651751; call rule not given here; also: 0% is about no effect); conditions: rPXR reporter cells, luciferase (One-Glo), 24 h
Nuclear receptor subfamily 1 group I member 2 (Rattus norvegicus), sequence (Q9R1A7 whole entry, looked up): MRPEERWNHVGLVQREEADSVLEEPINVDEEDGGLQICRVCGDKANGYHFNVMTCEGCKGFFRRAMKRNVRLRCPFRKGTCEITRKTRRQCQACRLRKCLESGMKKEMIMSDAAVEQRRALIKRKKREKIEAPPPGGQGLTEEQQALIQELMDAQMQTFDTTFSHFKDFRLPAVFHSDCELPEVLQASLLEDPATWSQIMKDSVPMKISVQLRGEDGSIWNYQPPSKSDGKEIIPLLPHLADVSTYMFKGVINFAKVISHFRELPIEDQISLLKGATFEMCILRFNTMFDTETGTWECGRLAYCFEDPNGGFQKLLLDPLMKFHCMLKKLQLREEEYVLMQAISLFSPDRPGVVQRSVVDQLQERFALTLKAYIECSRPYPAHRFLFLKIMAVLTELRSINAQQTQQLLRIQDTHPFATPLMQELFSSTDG

[31] = qHTS assay for small molecule activators of the human pregnane X receptor (PXR) signaling pathway (AID 720659; call rule not given here; also: 0% is about no effect)
[32] = target: Cytochrome P450 3A4 (Homo sapiens) (UniProt P08684); experiment: qHTS Assay for Inhibitors and Substrates of Cytochrome P450 3A4 (AID 884; active = well fitted curve in the direction sought with a large enough effect; an effect the other way counts as inactive or inconclusive; also: series mostly up to about 57 µM; % is scaled to controls: 0 for no effect and ±100 for the full control effect; nearly all actives have a fitted effect of over 50% in size)
Procedure, shortened: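 Luminescent readout of luciferin produced by CYP3A4 (20 nM) dealkylation of Luciferin-PPXE, 25 uM (its KM). NADPH-driven reaction ran 60 min at RT after 10 min compound preincubation; data scaled to 57 uM ketoconazole as 100% inhibition.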

[33] = target: Ubiquitin carboxyl-terminal hydrolase 1 (Homo sapiens) (UniProt O94782); experiment: Inhibitors of USP1/UAF1: Pilot qHTS (AID 504865; active = well fitted curve in the direction sought with a large enough effect; an effect the other way counts as inactive or inconclusive;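 also: rhodamine fluorescence freed from ubiquitin-rhodamine substrate followed over time; top concentration of the series differs between compounds; % is scaled to controls: 0 for no effect and ±100 for the full control effect; nearly all actives have a fitted effect of over 35% in size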)
Procedure, shortened: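 USP1/UAF1 complex at 1 nM preincubated 15 min at room temperature with compound, then Ub-Rho substrate added at 150 nM final. Fluorescence (480/540 nm) read kinetically in 50 mM HEPES pH 7.8, 0.5 mM EDTA, 1 mM TCEP, 0.1 mg/ml BSA, 0.01% Tween-20.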

[34] = target: DNA dC->dU-editing enzyme APOBEC-3G (Homo sapiens) (UniProt Q9HC16); experiment: qHTS for inhibitors of Vif-A3G interactions: Validation (AID 588379; active = well fitted curve in the direction sought with a large enough effect; an effect the other way counts as inactive or inconclusive; also: 0% is about no effect)
DNA dC->dU-editing enzyme APOBEC-3G (Homo sapiens), sequence (Q9HC16 whole entry, looked up): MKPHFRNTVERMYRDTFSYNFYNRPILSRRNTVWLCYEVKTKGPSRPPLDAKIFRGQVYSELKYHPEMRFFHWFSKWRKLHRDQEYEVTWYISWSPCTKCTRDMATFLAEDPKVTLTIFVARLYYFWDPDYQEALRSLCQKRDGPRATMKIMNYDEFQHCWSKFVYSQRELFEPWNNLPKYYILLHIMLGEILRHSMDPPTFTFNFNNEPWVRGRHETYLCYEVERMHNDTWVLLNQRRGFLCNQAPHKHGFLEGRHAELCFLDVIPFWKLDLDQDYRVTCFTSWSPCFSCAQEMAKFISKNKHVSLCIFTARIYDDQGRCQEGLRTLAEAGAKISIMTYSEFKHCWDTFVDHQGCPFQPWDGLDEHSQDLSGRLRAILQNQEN
Procedure, shortened: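 Yellow fluorescence (Ex 488, Em 500-530) of Vif-coexpressing HeLa A3G-eYFP cells, scanned by Acumen cytometer, reports blocked A3G degradation. Cells plated at 700/well overnight at 37 deg C before compound addition, then a further overnight compound incubation at 37 deg C.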

[35] = target: Bile acid receptor (Homo sapiens) (UniProt Q96RI1); experiment: qHTS assay for small molecule agonists of farnesoid X receptor signaling (AID 588527); conditions: HEK293T FXR-UAS-bla, beta-lactamase ratio, 16 h; activation: stronger effect = higher value;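 also: series mostly up to about 77 µM; 0% = vehicle basal and 100% = reference agonist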
Procedure, shortened: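 Agonist-mode beta-lactamase reporter in GeneBLAzer FXR-UAS-bla HEK293T cells, titration up to 92 uM, 16 h exposure at 37 C, CCF4 fluorescence. Response scaled to DMSO (0%) and 100 uM chenodeoxycholic acid (100%), then Hill-fitted for EC50 and efficacy.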

Nc1ccc2c3c(cccc13)C(=O)NC2=O
inactive: outcome [1] | outcome [2] | outcome [3] | Potency [4] | Potency [5] | Potency [6] | Potency [7]

Cc1ccc(C)c2ccccc12
22.6%: max response [12]
inactive: activation [8] 26.3% | outcome [9] | Potency [10] | Potency [11] | outcome [13] | outcome [14] | outcome [15] | Potency [16] | outcome [18] | Potency [19] | max response [21] 3.54% | activity change % (negative = inhibition) [22] -0.662% | Potency [23] | activation [24] 1.38% | max response [25] -1.64% | Potency [26] | max response [27] -14.6% | max response [28] -1.65% | outcome [29] | Potency [4] | Potency [5] | Potency [6] | Potency [7] | max response [30] -3.33% | outcome [31]
-5.36%: max response [20]
-18.4%: max response [17]

O=CN1CCCCC1C1CC[C@H]2CCCCN2C1 (some centres not stated)
inactive: Potency [32] | Potency [33] | Potency [34] | Potency [4] | Potency [5] | Potency [6] | Potency [7]

COCCOCCOCCOC
inactive: activation [35] 4.16% | Potency [4] | Potency [5] | Potency [6] | Potency [7]
